Screening data from PubChem BioAssay.
PTHR1 agonist: PTHR1 (human) receptor agonism; 410,000 compounds, 0.075% hits; Q03431; AID 743266; HEK293 GP2 PTHR1 cells, GloSensor cAMP luminescence, 1 h; Potency, µM (titrated, usually from 115 µM), most hits filed as activators; also: nearly all actives have a fitted effect of over 55% in size
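HEK-293-derived GP2 cells expressing PTHR1 and a GloSensor cAMP reporter, 3,000/well, plated overnight, given luciferin plus IBMX (each 0.5 mM as added) for 1 h at 37 °C, then compound for 1 h at 37 °C. Luminescence was read after 15 min at room temperature.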
HEK293 tox: cytotoxic in the GLP-1 receptor inverse agonist counter-screen | HEK293 cAMP-luciferase reporter cells, luminescence, 24 h | Potency, µM (doses to about 38.3 µM), hits mostly inhibitors | 410,000 compounds, 0.13% hits | AID 624418;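 also: loss of luciferase light is scored as toxicity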
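Luminescence readout: signal drop marks cytotoxicity. Plated cells grew 12 h at 37 °C, 5% CO2, received 23 nL compound for 24 h, then got luciferase reagent, read after 12 min at RT.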
RGS4 inhibitor: inhibitors of human regulator of G protein signaling 4; Potency, µM (highest dose often 114 µM), actives largely listed as inhibitors; 390,000 compounds, 0.039% hits; Transcreener GDP fluorescence polarization, RGS4-accelerated GTP hydrolysis; also: nearly all actives have a fitted effect of over 75% in size
Target sequence (P49798 whole entry, looked up): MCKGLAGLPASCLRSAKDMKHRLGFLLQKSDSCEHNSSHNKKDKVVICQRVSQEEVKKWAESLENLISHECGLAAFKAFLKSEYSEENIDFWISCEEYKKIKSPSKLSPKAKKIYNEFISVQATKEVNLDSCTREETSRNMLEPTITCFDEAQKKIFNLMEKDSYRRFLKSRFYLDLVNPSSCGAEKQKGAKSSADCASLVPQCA
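MLSMR compounds (23 nl, pin-transferred) preincubated 10 min at room temperature with a 500nM (2x) first reagent, then RGS4 at 900nM (2x) plus Transcreener GDP mix added; fluorescence polarization (620/688 nm) read before and after 90 min at 30 °C.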
GLP1R ag: agonists of human GLP-1 receptor; P43220; HEK293 GLP-1R CRE-luciferase, luminescence, 4-6 h; cells express a hypersensitive GLP-1R form; Potency, µM (titrated, usually from 45.6 µM), actives largely listed as activators; 380,000 compounds, 0.007% hits; AID 624172
Target sequence (P43220 whole entry, looked up): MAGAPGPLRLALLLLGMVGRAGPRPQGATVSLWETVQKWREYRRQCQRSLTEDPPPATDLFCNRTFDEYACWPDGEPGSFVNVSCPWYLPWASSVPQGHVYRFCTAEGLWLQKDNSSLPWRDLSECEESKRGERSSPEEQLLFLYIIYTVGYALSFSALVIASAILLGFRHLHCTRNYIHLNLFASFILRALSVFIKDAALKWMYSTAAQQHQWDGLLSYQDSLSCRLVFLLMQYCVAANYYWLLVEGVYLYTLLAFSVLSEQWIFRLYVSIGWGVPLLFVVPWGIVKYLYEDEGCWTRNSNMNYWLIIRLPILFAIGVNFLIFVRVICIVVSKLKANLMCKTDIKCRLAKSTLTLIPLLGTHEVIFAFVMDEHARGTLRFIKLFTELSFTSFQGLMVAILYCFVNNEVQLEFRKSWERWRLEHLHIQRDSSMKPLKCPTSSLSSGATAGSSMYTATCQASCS
GLP-1R inv ag: inverse agonists of human GLP-1 receptor; P43220; HEK293 GLP-1R CRE-luciferase, luminescence, 24 h; GLP-1R form is constitutively active; Potency, µM (highest dose often 38.3 µM), usual class: inhibitors; 410,000 compounds, 1.6% hits; AID 624417; also: nearly all actives have a fitted effect of over 55% in size
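Cells are plated, allowed 12 hours at 37 deg C, then treated with compounds for 24 hr before luciferase detection reagent is added and luminescence is read after 12 min at room temperature. The HEK293 line carries constitutively active GLP-1R with a cAMP-responsive reporter.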
KAT2A inh: blocks human GCN5L2 histone acetyltransferase; GCN5L2 HAT assay, ThioGlo1 CoA-SH fluorescence; Potency, µM (doses to about 58.9 µM), usual class: inhibitors; 390,000 compounds, 0.21% hits; AID 504327
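ThioGlo1-coupled HAT assay: 20nM GCN5L2, 70uM acetyl-CoA, 75uM H3(1-25) peptide, pH 7.5. Fluorescence read at 340/540nm at start and after 20 min at room temperature.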
Large screens that a line does not name were inactive; ! = not active in a repeat. Compounds with a hit are over-represented: about 1.8% of the library has one in this group of screens. Calls follow the shape of the dose curve; as a rule, active = well fitted curve in the direction sought with a large enough effect; inconclusive = small, poorly fitted or top-dose-only effect, or another doubt; inactive = no such curve, though single readings can be large; an effect the other way counts as inactive or inconclusive.

CC(C)S(=O)(=O)c1oc(-c2cccs2)nc1S(=O)(=O)c1ccc(F)cc1	HEK293 tox 10µM, GLP-1R inv ag inconclusive (no result: GLP1R ag)
COc1cccc(-n2c(=O)n(Cc3ccccc3)c(=O)c3[nH]cnc32)c1C	none
COC(=O)c1nn(-c2ccccc2)c(Cl)c1/C=N/OCc1c(Cl)cccc1Cl	none (no result: KAT2A inh)
CC(CCCN(C)C)C(Cc1ccccc1)c1ccccc1 (stereo not given)	GLP-1R inv ag 11µM (no result: KAT2A inh)
COc1cc(C=NNc2ccccc2)ccc1OC(=O)c1ccccc1	GLP-1R inv ag 1µM (no result: RGS4 inhibitor, KAT2A inh)
CC(C)n1c(=O)[nH]c2ccccc21	none
CCCCNc1c(-c2cccc(SC(C)CC)c2)nc2ccc(Cl)cn12 (stereo not given)	GLP-1R inv ag 10µM
C[C@H](CO)N1C[C@H](C)[C@H](CN(C)S(=O)(=O)c2ccc3ccccc3c2)OCc2cnnn2CCCC1=O	none (no result: RGS4 inhibitor, KAT2A inh)
Cc1c(C(=O)NCC(c2ccco2)N2CCCC2)sc2ccccc12 (stereo not given)	GLP-1R inv ag 8.91µM
COc1ccc(C(=O)/C(=C/O)N=Nc2ccc(F)cc2)cc1	HEK293 tox inconclusive, GLP-1R inv ag 10µM
Cc1ccc2cc3c(NS(=O)(=O)c4cccc5nonc45)nn(CC(C)C)c3nc2c1	GLP-1R inv ag 10µM
Cc1ccc(Nc2ncc(C(=O)N3CCN(c4ccc(F)cc4)CC3)c3ccccc23)cc1Cl	GLP-1R inv ag 2.82µM
CN(C)CC/C=C1\c2ccccc2COc2ccc(CC(=O)O)cc21	none (no result: PTHR1 agonist, HEK293 tox, RGS4 inhibitor, GLP-1R inv ag)
COc1cc2ccc(=O)oc2cc1O	KAT2A inh 32µM!
O=C(Nc1cccs1)Nc1cc(C(F)(F)F)ccc1Cl	GLP-1R inv ag inconclusive (no result: GLP1R ag)
NC(=S)n1[nH]c(-c2ccc([N+](=O)[O-])cc2)c(N=Nc2ccc(Cl)cc2)c1=O	HEK293 tox inconclusive, RGS4 inhibitor inconclusive, GLP-1R inv ag 10µM
C[C@@H](CSc1ccc(Br)cc1)CN1CC[C@H](C(C)(C)C)CCC1=O	GLP-1R inv ag inconclusive
C=CCN1C(=O)C2(c3ccccc31)C1CCCC=C1C(C#N)=C(N)C2(C#N)C#N (stereo not given)	GLP-1R inv ag 4.5µM
Cc1ccc(Cl)cc1N1CCN(C(=O)CSc2nnc3n2C(C)(C)Cc2ccccc2-3)CC1	GLP-1R inv ag 3.98µM
COc1ccc(OC)c(NC(=O)C(CC(=O)O)NCc2ccco2)c1 (stereo not given)	KAT2A inh 3.16µM
Cc1cc(O)c(C(C)C)cc1NC(=O)Nc1cccc2ccccc12	GLP-1R inv ag 6.3µM
Cc1ccc(C2C(C=Nc3c(C)n(C)n(-c4ccccc4)c3=O)=C(c3ccccc3)Oc3ccccc32)cc1 (stereo not given)	GLP-1R inv ag 3.98µM
CN1CCN(c2ccc(S(=O)(=O)N3CCCCC3)cc2NC(=O)/C=C/c2ccc(Cl)c([N+](=O)[O-])c2)CC1	HEK293 tox 10µM, RGS4 inhibitor inconclusive, GLP-1R inv ag inconclusive
COC(=O)c1cc(Cl)cc2c(C)c(C3(O)CCCCC3)[nH]c12	GLP-1R inv ag 7.08µM
CCCCOc1ccc(Cn2c(=O)sc3ccccc32)cc1	GLP-1R inv ag 11µM (no result: GLP1R ag)
CCO[C@@H](Cc1ccc(OCCc2ccc(OS(C)(=O)=O)cc2)cc1)C(=O)O	none (no result: PTHR1 agonist, HEK293 tox, RGS4 inhibitor, GLP-1R inv ag, KAT2A inh)
CC(=O)N/C(=N\c1nc(C)cc(C)n1)Nc1ccc2ccccc2c1	GLP-1R inv ag inconclusive
CCOc1ccc(C(C)NC(=S)NC2CCCCC2)cc1 (stereo not given)	HEK293 tox 11.2µM, GLP-1R inv ag inconclusive
CCCC(=O)N1CCC1(C)C(=O)Nc1ncc(C(=O)OC)s1 (stereo not given)	none (no result: RGS4 inhibitor, KAT2A inh)
CCNC(=S)N1CCC(Cc2ccccc2)CC1	GLP-1R inv ag inconclusive, KAT2A inh inconclusive
O=C(COC(=O)c1ccccc1NCCO)NCCc1ccccc1	none
S=C(NC1CC1)NC1CCCc2ccccc21 (stereo not given)	HEK293 tox inconclusive, GLP-1R inv ag inconclusive
O=C(CSc1ncc2c(n1)-c1ccccc1N(Cc1ccc(F)cc1)S2(=O)=O)NCc1ccccc1	none (no result: GLP1R ag)
CCN(CC(=O)Nc1cc(S(=O)(=O)N2CCCCC2)ccc1Cl)Cc1ccccc1	GLP-1R inv ag 5.62µM
O=C(COC(=O)CNS(=O)(=O)c1cccc(Br)c1)NC(=O)Nc1ccc2c(c1)OCCO2	none
COc1ccc(OC)c(C2=Nn3c(nnc3C3CCCCC3)SC2)c1	none
CC1=C(C(=O)Nc2cccc(F)c2)C(c2ccsc2)C2=C(CC(C)(C)CC2=O)N1 (stereo not given)	GLP-1R inv ag 3.98µM
CCOc1ccc(C(=O)Nc2ccc3c(c2)CCCN3S(=O)(=O)c2ccc(C)cc2)cc1	GLP-1R inv ag inconclusive (no result: GLP1R ag)
Cc1ccc(-n2ncc(C(=O)Nc3cc(Cl)ccc3Cl)c2C2CCNCC2)cc1	GLP-1R inv ag 7.08µM
NS(=O)(=O)c1ccccc1	none
O=C(NC1CC(=O)N(c2ccccc2)C1)c1ccc(S(=O)(=O)N2CCCC2)cc1 (stereo not given)	none (no result: GLP1R ag)
CC(C)n1c(=O)[nH][nH]c1=S	RGS4 inhibitor inconclusive, KAT2A inh 14µM
O=C(Cn1cccc1C(=O)c1ccccc1)NCCCN1CCOCC1	none
CCOc1ccc(-n2c(SCC(=O)N3CCCCCC3)nc3c([nH]c4ccccc43)c2=O)cc1	none
O=C(/C=C/c1ccc(OCc2cccc(Cl)c2)cc1)N1CCOCC1	GLP-1R inv ag 6.31µM
CC(C)C[C@H](NC(=O)N1CCn2c1nc1ccccc12)C(=O)NCC1CCCO1 (stereo not given in full)	none
CCOC(=O)N1CCC(N(CCN(C)C)C(=S)Nc2cccc(C)c2)CC1	none
O=C(NC(=S)Nc1ccccc1CO)C1CCCCC1	none
O=C(NNc1cccc(Cl)n1)c1cccnc1Cl	none
Cc1ccc(Cn2ncc3c(N4CCOCC4)ncnc32)cc1	none
CC1(C)CC2CC(C)(CN2S(=O)(=O)c2cccc(C(=O)O)c2)C1 (stereo not given)	none
Cc1cccc2sc(NC(=O)C3CSC4(C)CCC(=O)N34)nc12 (stereo not given)	GLP-1R inv ag 7.08µM
O=C(OCCN1C(=O)c2cccc3c(N4CCOCC4)ccc(c23)C1=O)c1ccccc1Cl	GLP-1R inv ag inconclusive, KAT2A inh inconclusive
COc1ccccc1NC(=O)CSc1nc2ccccc2cc1Cc1ccccc1	GLP-1R inv ag 10µM
CCc1ccc(-c2nc(CS(=O)CC(=O)NCCN3CCCCCC3)c(C)o2)cc1 (stereo not given)	GLP-1R inv ag 11.2µM
O=c1cc2c(c(-c3ccccc3)n1Cc1ccccc1)[C@@H](CCO)NC2	none (no result: KAT2A inh)
COc1ccc(CC(=O)N2CCC(Nc3nc4ccccc4n3Cc3ccc(F)cc3)CC2)cc1	GLP-1R inv ag 8.91µM
CCCCCOC(=O)C1=C(C)Nc2nnnn2C1c1ccccc1Cl (stereo not given)	GLP-1R inv ag 10µM
